Measurements from PubChem BioAssay (Tox21).
Several values for one entry are separate records, joined by “and”; a condition that tells them apart may be missing. Equal entries are not always repeated. A structure can be active in one record and inactive in another. Activity calls are given as the source filed them. Where a call stands in place of a potency, no number is given. Unless noted, calls follow the shape of the dose curve; as a rule, active = well fitted curve in the direction sought with a large enough effect in the repeat runs; inconclusive = weak or mixed curves; inactive = no such curve, though single readings can be large; an effect the other way counts as inactive or inconclusive.

Legend:
[1] = qHTS assay for small molecule agonists of the p53 signaling pathway (AID 651631; calls by dose curve; also: nearly all actives have a fitted effect of over 15% in size; also: potency is read from the fitted curve at half-maximal effect)
Method in brief: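 We treat p53RE-bla HCT-116 cells with compounds for 16 h at 37 °C, add LiveBLAzer B/G FRET substrate for 2 h at room temperature, and measure fluorescence intensity.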

[2] = qHTS assay for small molecules that induce genotoxicity in human embryonic kidney cells expressing luciferase-tagged ATAD5 (AID 651632); also: nearly all actives have a fitted effect of over 15% in size; also: potency is read from the fitted curve at half-maximal effect
Method in brief: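 Cells were seeded at 2,000 per well, dosed with compound, and incubated 16 hr at 37C in 5% CO2. Luciferase activity was then quantified after a 30 min room-temperature incubation with Amplite.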

[3] = qHTS assay for small molecule agonists of the p53 signaling pathway - cell viability (AID 651633; calls by dose curve; also: nearly all actives have a fitted effect of over 30% in size; also: potency is read from the fitted curve at half-maximal effect)
Method in brief: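 p53RE-bla cells, seeded at 4,000 per well and rested 5 h at 37 C/5% CO2, received compounds in DMSO for 16 h at 37 C. CellTiter-Glo was then added, and luminescence was read after 30 min at room temperature to gauge cytotoxicity.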

[4] = qHTS assay for small molecule disruptors of the mitochondrial membrane potential - cell viability (AID 720634; calls by dose curve;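 also: human HepG2 liver cancer cells; series mostly up to about 83 µM; nearly all actives have a fitted effect of over 20% in size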)
Method in brief: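 Cytotoxicity was measured by ATP quantitation in HepG2 wells that had first been treated with compound for 1 hr and stained with m-MPI dye; CellTiter-Glo incubation was 30 min at room temperature.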

[5] = qHTS assay to test for compound auto fluorescence at 535 nm (green) in HepG2 cells (AID 720675)
[6] = qHTS assay to test for compound auto fluorescence at 460 nm (blue) in HEK293 cells (AID 720678)
Method in brief: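 Blue read-out at excitation 405 nm and emission 460 nm follows overnight compound exposure of HEK293 cells at 37C in 5% CO2. Activity is given as auto fluorescence equivalency to triamterene.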

[7] = qHTS assay to test for compound auto fluorescence at 535 nm (green) in HEK293 cells (AID 720680)
[8] = qHTS assay to test for compound auto fluorescence at 460 nm (blue) in HEK293 cell free culture (AID 720681)
Method in brief: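 Test compounds were pinned into cell-free culture medium (DMEM with 10% FBS) and fluorescence was read directly at Ex/Em 405/460 nm. Signals were expressed as fluorescence equivalents of triamterene, with DMSO vehicle as control.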

[9] = qHTS assay to test for compound auto fluorescence at 590 nm (red) in HEK293 cell free culture (AID 720683)
Method in brief: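 Tox21 10K library compounds were pinned into cell-free DMEM with 10% FBS and fluorescence was read at excitation 540 nm. Activity is expressed as Rose Bengal sodium equivalency.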

[10] = qHTS assay to test for compound auto fluorescence at 590 nm (red) in HepG2 cell free culture (AID 720684)
Method in brief: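 Readout: intrinsic compound fluorescence at 590 nm emission after 540 nm excitation, scaled to Rose Bengal sodium. Matrix was cell-free MEM with 10% FBS; DMSO vehicle wells served as control.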

[11] = qHTS assay to test for compound auto fluorescence at 460 nm (blue) in HepG2 cell free culture (AID 720685)
Method in brief: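 Cell-free plates of MEM plus 10% FBS received 23 nL compound or DMSO vehicle; blue-channel (405/460 nm) intensity scored against triamterene as reference fluorophore.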

[12] = qHTS assay to test for compound auto fluorescence at 535 nm (green) in HepG2 cell free culture (AID 720686)
[13] = qHTS assay to test for compound auto fluorescence at 460 nm (blue) in HepG2 cells (AID 720687)
Method in brief: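 Cells (2,000/well in MEM with 10% FBS) attached overnight at 37 C, then were exposed to compound or DMSO for 1 hr at 37 C, 5% CO2. Fluorescence read at Ex/Em 405/460 nm, expressed as triamterene-equivalent signal.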

[14] = molecular target: Glucocorticoid receptor (Homo sapiens) (UniProt P04150); assay: qHTS assay to identify small molecule agonists of the glucocorticoid receptor (GR) signaling pathway (AID 720691; active = well fitted activation curve with a large enough effect in the signal ratio in the repeat runs, not every such curve was filed as active; inconclusive = weak or mixed curves, or effect the other way; inactive = no such curve, though single readings can be large or run the other way; the % refers to the signal ratio; also: potency is read from the fitted curve at half-maximal effect)
Method in brief: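 Steps: seed GR-bla HeLa cells, incubate 4 h at 37 C/5% CO2; pin-transfer DMSO-dissolved compounds; incubate 18 h at 37 C; add LiveBLAzer B/G FRET substrate; after 2 h at room temperature, measure fluorescence.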

[15] = qHTS assay to test for compound auto fluorescence at 590 nm (red) in HepG2 cells (AID 720674)
Method in brief: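 Intrinsic compound fluorescence in the red window (Ex/Em 540/590 nm) is measured in attached HepG2 cells exposed for 1 hr, DMSO vehicle as baseline, benchmarked to Rose Bengal sodium.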

[16] = qHTS assay to test for compound auto fluorescence at 535 nm (green) in HEK293 cell free culture (AID 720682)
Method in brief: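 Green-channel intensity (Ex/Em 485/535 nm) was recorded from compound-treated wells containing only DMEM with 10% FBS. Fluorescein provided the equivalency standard.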

[17] = molecular target: Glucocorticoid receptor (Homo sapiens) (UniProt P04150); assay: qHTS assay to identify small molecule antagonists of the glucocorticoid receptor (GR) signaling pathway (AID 720692; active = well fitted inhibition curve with a large enough effect in the signal ratio in the repeat runs, not every such curve was filed as active; inconclusive = weak or mixed curves, or effect the other way; inactive = no such curve, though single readings can be large or run the other way; the % refers to the signal ratio)
Method in brief: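 Antagonism was scored as loss of dexamethasone-driven (5 nM final) reporter signal in HeLa cells bearing a glucocorticoid response element–beta-lactamase construct, after 18 h compound exposure at 37 C and 2 h FRET substrate loading.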

[18] = qHTS assay to test for compound auto fluorescence at 590 nm (red) in HEK293 cells (AID 720679)
Method in brief: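 Red channel, Ex/Em 540/590nm; signal expressed as equivalency to Rose Bengal sodium. HEK293, 2,000 cells/well, 10% dialyzed FBS; 23 nL compound pinned after 4-5 hr attachment; overnight 37C/5% CO2 before reading.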

[19] = qHTS assay for small molecule disruptors of the mitochondrial membrane potential (AID 720635); also: potency is read from the fitted curve at half-maximal effect
Method in brief: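 HepG2 cells (2,000/well) attached overnight at 37C, then took compound for 1 hr at 37C, 5% CO2. Mito-MPS dye was added for 30 min; fluorescence was read at 490/535 nm (monomers) and 540/590 nm (aggregates).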

[20] = qHTS assay for small molecules that induce genotoxicity in human embryonic kidney cells expressing luciferase-tagged ATAD5 - cell viability (AID 651634; calls by dose curve; also: nearly all actives have a fitted effect of over 25% in size)
Method in brief: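 Cells (HEK293T, luciferase-tagged ATAD5) are seeded at 2,000 per well, dosed with compound or DMSO vehicle, and incubated 15.5 hr at 37C and 5% CO2. CellTiter-Fluor is added for 30 min before fluorescence is measured.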

Glucocorticoid receptor (Homo sapiens), sequence (P04150 whole entry, looked up): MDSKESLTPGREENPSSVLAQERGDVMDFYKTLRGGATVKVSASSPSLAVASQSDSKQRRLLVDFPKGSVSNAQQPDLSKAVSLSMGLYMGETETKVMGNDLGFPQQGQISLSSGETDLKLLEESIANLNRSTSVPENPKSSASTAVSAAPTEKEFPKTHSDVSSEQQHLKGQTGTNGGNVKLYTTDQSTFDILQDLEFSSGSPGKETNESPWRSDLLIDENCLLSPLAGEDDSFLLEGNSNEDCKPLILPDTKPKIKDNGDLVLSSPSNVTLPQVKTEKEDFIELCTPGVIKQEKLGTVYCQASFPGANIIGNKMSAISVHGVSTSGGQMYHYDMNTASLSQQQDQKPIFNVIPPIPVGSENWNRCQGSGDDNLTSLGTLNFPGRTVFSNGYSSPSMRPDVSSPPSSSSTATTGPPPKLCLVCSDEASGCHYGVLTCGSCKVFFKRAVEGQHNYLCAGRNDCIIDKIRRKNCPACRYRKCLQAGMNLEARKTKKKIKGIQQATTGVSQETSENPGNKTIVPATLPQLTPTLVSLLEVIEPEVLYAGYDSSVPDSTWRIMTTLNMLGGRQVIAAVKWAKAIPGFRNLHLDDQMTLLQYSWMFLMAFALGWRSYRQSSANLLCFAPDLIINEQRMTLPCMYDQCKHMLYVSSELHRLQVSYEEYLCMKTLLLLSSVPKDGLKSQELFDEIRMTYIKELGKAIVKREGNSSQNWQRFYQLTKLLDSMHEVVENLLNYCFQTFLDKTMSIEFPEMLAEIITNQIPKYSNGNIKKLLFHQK

Structure (SMILES)	Potency [1]	Potency [2]	Potency [3]	Potency [4]	Potency [5]	outcome [6]	Potency [7]	outcome [8]	Potency [9]	Potency [10]	outcome [11]	Potency [12]	outcome [13]	Potency [14]	Potency [15]	Potency [16]	Potency [17]	Potency [18]	Potency [19]	Potency [20]
Cn1cnc([N+](=O)[O-])c1Sc1ncnc2nc[nH]c12	24.2 µM (active)	inactive	0.68 µM (active)	inactive	inactive	inactive	inactive	inactive	inactive	inactive	inactive	inactive	inactive	inactive	–	–	–	–	–	–
Cc1c(OCC(F)(F)F)ccnc1CS(=O)c1nc2ccccc2[nH]1 (stereo not given)	inactive	inactive	inactive	inactive	–	inactive	–	inactive	inactive	inactive	inactive	inactive	inactive	inactive	inactive	inactive	inactive	–	–	–
c1cc(-c2ccncc2)ccn1	inactive	inactive	inactive	inactive	inactive	inactive	inactive	inactive	inactive	inactive	inactive	inactive	inactive	inactive	–	–	inactive	inactive	–	–
COc1cccc2c1C(=O)c1c(O)c3c(c(O)c1C2=O)C[C@@](O)(C(=O)CO)C[C@@H]3O[C@H]1C[C@H](N)[C@H](O)[C@H](C)O1	inactive and 596 nM (active) and 243 nM (active)	inactive and 376 nM (active)	inactive	inactive	–	inactive	inactive	inactive	inactive	inactive	inactive	inactive	inactive	535 nM [inconclusive] (active) and 174 nM (active)	inactive	inactive	inactive	inactive	inactive and 2.73 µM (active)	–
CC(C)=CCCC(C)CCO (stereo not given)	inactive	inactive	inactive	inactive	–	inactive	inactive	inactive	inactive	inactive	inactive	inactive	inactive	–	inactive	–	–	inactive	–	–
CC(C)CC(C)(O)C#CC(C)(O)CC(C)C (stereo not given)	inactive	–	inactive	inactive	inactive	inactive	inactive	inactive	inactive	inactive	inactive	inactive	inactive	inactive	inactive	inactive	inactive	inactive	47.6 µM (active) and 48.6 µM (active)	–
C=CC(C)(CCC=C(C)C)OC(C)=O (stereo not given)	inactive	inactive	inactive	inactive	inactive	inactive	–	inactive	inactive	inactive	inactive	inactive	inactive	inactive	inactive	inactive	inactive	inactive	inactive	–
C=C(C)C(=O)OCCOC(=O)C(=C)C	inactive	inactive	inactive	inactive	inactive	inactive	–	inactive	–	inactive	inactive	inactive	inactive	inactive	inactive	inactive	inactive	inactive	inactive	–
CCCCOCCOCCOCCO	inactive	inactive	inactive	–	–	inactive	–	inactive	–	inactive	inactive	inactive	inactive	–	–	–	–	inactive	–	inactive
CC(C)OB(OC(C)C)OC(C)C	inactive	inactive	inactive	inactive	inactive	inactive	–	inactive	–	inactive	inactive	inactive	inactive	inactive	inactive	inactive	inactive	inactive	–	–
Nc1ccccc1N	62.6 µM (active) and 27.3 µM (active)	2.43 µM (active)	inactive	inactive	–	inactive	–	inactive	–	inactive	inactive	–	inactive	inactive	inactive	–	–	–	314 nM (active) and 686 nM (active)	–
COC(=O)CCC(=O)OC	inactive	inactive	inactive	inactive	inactive	inactive	inactive	inactive	–	inactive	inactive	inactive	inactive	inactive	inactive	inactive	inactive	–	–	–
Cc1ncc[nH]1	inactive	inactive	inactive	inactive	inactive	inactive	inactive	inactive	inactive	inactive	inactive	inactive	inactive	inactive	inactive	–	inactive	–	–	–
COC(C)COC(C)COC(C)CO (stereo not given)	inactive	inactive	inactive	inactive	–	inactive	inactive	inactive	–	inactive	inactive	inactive	inactive	–	inactive	inactive	–	inactive	inactive	–
C[Si](C)(C)O[Si](C)(C)C	inactive	inactive	inactive	inactive	–	inactive	inactive	inactive	inactive	inactive	inactive	inactive	inactive	–	–	inactive	–	inactive	inactive	–
CNCCCC12CCC(c3ccccc31)c1ccccc12	inactive	inactive	–	inactive	–	inactive	–	inactive	inactive	inactive	inactive	inactive	inactive	inactive	–	inactive	inactive	inactive	–	–
